# Screens as filed in PubChem.
# Compounds with a hit are over-represented: about 3.5% of the library has one in this group of screens.
# FBA Mtb inh = Mtb fructose-bisphosphate aldolase inhibition | P9WQA3 | 2.3% of 360,000 active | AID 588726 | purified M. tuberculosis FBA, fluorescence read-out | inhibition, % at 1 µM; in the data active means inhibition above about 27%;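 further: 0% = vehicle and 100% = reference inhibitor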
# UGM FP inh = blocks M. tuberculosis UGM enzyme; purified UGM, fluorescence polarization probe displacement; inhibition, % at 10 µM; 0.06% of 320,000 active; AID 504406; P9WIQ1; in the data active means inhibition above about 10%, passing the limit was not always enough; inconclusive means no clear call, values can overlap the other calls
# Rv3671c inh = inhibitors of M. tuberculosis serine protease Rv3671c | inhibition, % at 5.96 µM | 0.048% of 320,000 active | AID 2606;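 further: extracellular domain of Rv3671c used as enzyme; 0% = enzyme with DMSO and 100% = no enzyme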
# Target sequence (P9WHR9 whole entry, looked up, the tested form may be a part): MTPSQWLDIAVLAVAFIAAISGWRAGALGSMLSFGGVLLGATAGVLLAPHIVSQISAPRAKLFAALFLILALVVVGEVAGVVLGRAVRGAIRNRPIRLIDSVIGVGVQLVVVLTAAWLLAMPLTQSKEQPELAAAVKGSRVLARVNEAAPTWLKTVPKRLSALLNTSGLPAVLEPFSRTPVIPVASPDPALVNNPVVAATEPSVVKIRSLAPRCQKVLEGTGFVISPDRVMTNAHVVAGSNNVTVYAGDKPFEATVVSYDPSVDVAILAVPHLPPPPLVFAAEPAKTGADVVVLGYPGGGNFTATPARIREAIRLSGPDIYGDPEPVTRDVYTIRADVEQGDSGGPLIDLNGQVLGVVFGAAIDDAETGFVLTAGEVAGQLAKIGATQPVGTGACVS
# GDH-TPI counter = counter-screen for M. tuberculosis FBA inhibitors: GDH-TPI coupled enzymes | GDH-TPI coupled enzyme counterscreen, NADH absorbance | inhibition, % at 4.8 µM | 1.2% of 360,000 active | AID 588335; in the data active means inhibition above about 30%;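 further: 0% = DMSO wells and 100% = wells lacking the enzyme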
# Rv3671c cf = confirmation of M. tuberculosis Rv3671c protease inhibitors; AID 2761; 40% of 140 active; inhibition, % at 5.96 µM; shares compounds with Rv3671c inh
# * marks the source's active call; other numbers are inactive results; ? = inconclusive; . = no result shown; + = active, no number. Unless noted, no stated cut-off is given here; in the data, active means inhibition above about 38%; inactive means the rest.
SMILES,FBA Mtb inh,UGM FP inh,Rv3671c inh,GDH-TPI counter,Rv3671c cf
C=CCn1c(NS(=O)(=O)c2ccccc2)c(S(=O)(=O)c2ccc(C)cc2)c2nc3ccccc3nc21,14,3,-233,8,.
c1ccc(CCN2CN=C(Nc3nc4ccccc4s3)NC2)cc1,-1,-1,78*,1,9
CC(=O)C1=C(O)C(=O)N(Cc2ccccc2)C1c1ccc(Cl)cc1 (stereo unspecified),-1,0,-8,17,.
N#CCCN(C(=O)COC(=O)/C=C/c1cccs1)c1ccccc1,-3,-3,-3,12,.
CCN(C(=O)COC(=O)c1ccccc1Nc1ccccc1)c1c(N)n(Cc2ccccc2)c(=O)[nH]c1=O,0,.,.,8,.
COc1cc(OC)nc(NC(=O)COC(=O)c2cccc(Cl)c2)n1,0,0,+,8,-15
O=C(Nc1ccc(S(=O)(=O)Nc2cnc3ccccc3n2)cc1)c1cc(F)c(F)cc1Cl,11,3,3,10,.
Cc1cccc2c(N=O)c(O)[nH]c12,-2,1,48*,20,31
O=C1CSc2ccc(C(=O)N3CCCCC3)cc2N1,-3,.,.,-4,.
CCN(c1ccccc1)S(=O)(=O)c1ccc(N2CCN(c3ccc(OC)cc3)CC2)nc1,-2,1,102*,4,-6
O=c1cc[nH]c2c1ccc1c(=O)cc[nH]c12,24,2,50*,10,15
O=c1c2ccccc2[se]n1-c1ccccc1,-2,.,40*,84*,41*
CC(C)Oc1ccc(C(=O)Nc2ccc(S(=O)(=O)N3CCN(C)CC3)cc2)cc1,1,-1,-4,-1,.
O=C(NC(=S)NNC(=O)c1ccccc1O)c1cccnc1,-2,2,47*,14,44*
CCC(=O)c1ccc(OC(=O)Cc2ccc(OC)cc2)cc1,1,1,51*,10,55*
Cc1ccc(S(=O)(=O)NN=Cc2ccccc2Cl)cc1,-2,.,.,13,.
Cc1ccc(/C=N/NC(=O)c2cccc3ccccc23)o1,-1,-2,-3,12,.
CNc1ccc2c3c(cccc13)C(=O)N(C)C2=O,-11,?,77*,5,69*
O=[N+]([O-])c1cc(Cl)cc(/C=N/NC(=S)Nc2ccc(S(=O)(=O)N3CCOCC3)cc2)c1O,-10,3,58*,20,14
O=C(NCCO)c1cc2ccccc2cc1O,3,2,-4,0,.
O=C1c2ccccc2C(=O)N1CCC#Cc1ccc2cc(CCO)oc(=O)c2c1,5,2,-15,-4,.
CC1=C(C#N)C(c2ccc(O)cc2)C2=C(CCCC2=O)N1 (stereo unspecified),14,-2,-2,4,.
O=c1oc(-c2ccccc2Br)nc2ccccc12,3,-3,40*,-3,66*
CCc1nc2ccc(C(=O)N3CCCCC3)cn2c1N(C)CCCc1ccccc1,-3,.,.,6,.
COc1ccc(F)cc1-c1cc(NC=O)c2ncc(-c3cccc(C(F)(F)F)c3)n2c1,2,.,.,11,.
SMILES,FBA Mtb inh,UGM FP inh,Rv3671c inh,GDH-TPI counter,Rv3671c cf
CCCn1nc([N+](=O)[O-])c(C(C#N)c2nc3ccccc3s2)c(Cl)c1=O (stereo unspecified),-10,1,40*,21,31
CCC(=O)Nc1cc2nn(-c3ccc(C)cc3)nc2cc1C,6,-3,9,13,.
Cc1cccn2c(=O)c(/C=C(\C#N)C(=O)NCc3ccco3)c(N3CCOCC3)nc12,14,4,4,9,.
Cc1cc(OC(=O)c2ccco2)c2c3c(c(=O)oc2c1)CCCC3,2,-2,60*,5,73*
CCC(=O)N(C)C[C@H]1Oc2cc(-c3ccccc3F)ccc2S(=O)(=O)N([C@H](C)CO)C[C@H]1C,-1,.,.,-15,.
O=C(O)C1C2C=CC(C2)C1C(=O)NCc1cccnc1 (stereo unspecified),1,1,77*,3,-9
O=c1c2c(nc3cc(-c4ccc(Cl)cc4)[nH]n13)CCS2,6,0,0,-2,.
CC(C)N(C)c1ncnc2c1ncn2[C@H]1CN(CCc2ccccc2)C[C@@H](CO)O1,2,.,.,6,.
Cc1sc2ncnc(Sc3ccccc3C(=O)O)c2c1C,1,-1,-3,-1,.
N#C/C(=C\c1ccc(F)cc1)C(=O)Nc1ccccn1,25,1,2,12,.
O=C(NCc1cccs1)c1cccc(Nc2nc3ccc(Br)cc3[nH]2)c1,0,0,43*,-8,37*
CC(=O)NC(CC(=O)NNC(=O)c1cc2ccccc2cc1O)c1ccccc1 (stereo unspecified),0,0,10,-1,.
